# High-throughput results: PubChem, several laboratories
# An excerpt weighted towards active compounds, which were near 4.6% of everything screened.
# Peg3 promoter: inhibitors of Peg3 promoter; HeLa PEG-Prom luciferase reporter, luminescence, overnight; inhibition, % at 20 µM; 1.7% of 360,000 active; AID 588405;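 active means inhibition of at least 50% at 20 µM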
# ABHD5 PLIN5 PPI: ABHD5-PLIN5 protein interaction inhibition; Q00G26+Q8WTS1; Split G. princeps luciferase complementation, luminescence, 4 h; inhibition, % at 4 µM; 0.78% of 360,000 active; AID 602281;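 active means inhibition above the mean inhibition across every tested compound plus 3 SD, cut at about 22% in these data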;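 further: 0% = DMSO only wells and the 100% control is not disclosed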
# CF NFkB inh: blocks PAF-induced NF-kB reporter in cystic fibrosis cells; KKLEB NF-kB-GFP reporter, GFP fluorescence overnight; inhibition, % at 5 µM; 0.86% of 360,000 active; AID 588850;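 active means at least 50% inhibition at 5 µM, scaled per plate between neutral and stimulator controls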;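 further: PAF is a Pseudomonas aeruginosa culture filtrate used as stimulus; plate controls were PAF-stimulated DMSO wells for no effect and unstimulated DMSO wells for full effect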
# KKLEB cytotox: reduces viability of KKLEB cystic fibrosis airway cells; 0.36% of 360,000 active; activity change (cytotoxicity), % at 5 µM; AID 602141; KKLEB CF airway cells viability, ATPlite luminescence, overnight; stronger effect = lower value; cells stimulated with P. aeruginosa culture filtrate;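 active means corrected activity change at or below -50% at 5 µM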
# HIF-2a block: HIF-2a inhibition; 786-0 RCC cells HIF-2a reporter, luciferase luminescence, overnight; inhibition, % at 18.8 µM; 0.72% of 360,000 active; AID 624352;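 active means inhibition of the luminescence signal of 40% or more relative to plate controls, in a single-dose primary screen at 18.75 µM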
# Mdm2 MdmX PPI: disrupts the human Mdm2-MdmX interaction | SaOS-2 split-luciferase Mdm2/MdmX complementation, luminescence | inhibition, % at 8 µM | 3% of 330,000 active | AID 485346 | O15151+Q00987;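 active means inhibition of at least 50% at 8 µM in the primary screen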
# Target sequence (O15151 whole entry, looked up): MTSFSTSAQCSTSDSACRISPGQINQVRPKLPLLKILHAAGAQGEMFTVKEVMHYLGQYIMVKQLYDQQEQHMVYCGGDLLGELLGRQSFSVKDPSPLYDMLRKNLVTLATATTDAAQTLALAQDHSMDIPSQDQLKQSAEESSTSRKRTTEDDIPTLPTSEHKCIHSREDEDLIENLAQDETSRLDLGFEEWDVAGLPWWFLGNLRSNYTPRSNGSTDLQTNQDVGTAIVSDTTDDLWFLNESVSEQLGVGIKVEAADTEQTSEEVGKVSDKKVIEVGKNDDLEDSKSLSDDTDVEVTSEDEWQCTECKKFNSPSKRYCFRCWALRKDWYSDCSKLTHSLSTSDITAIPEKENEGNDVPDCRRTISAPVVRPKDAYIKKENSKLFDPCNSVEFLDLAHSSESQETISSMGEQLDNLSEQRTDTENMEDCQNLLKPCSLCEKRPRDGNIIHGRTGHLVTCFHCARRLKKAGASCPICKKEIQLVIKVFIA
# Target sequence (Q00987 whole entry, looked up): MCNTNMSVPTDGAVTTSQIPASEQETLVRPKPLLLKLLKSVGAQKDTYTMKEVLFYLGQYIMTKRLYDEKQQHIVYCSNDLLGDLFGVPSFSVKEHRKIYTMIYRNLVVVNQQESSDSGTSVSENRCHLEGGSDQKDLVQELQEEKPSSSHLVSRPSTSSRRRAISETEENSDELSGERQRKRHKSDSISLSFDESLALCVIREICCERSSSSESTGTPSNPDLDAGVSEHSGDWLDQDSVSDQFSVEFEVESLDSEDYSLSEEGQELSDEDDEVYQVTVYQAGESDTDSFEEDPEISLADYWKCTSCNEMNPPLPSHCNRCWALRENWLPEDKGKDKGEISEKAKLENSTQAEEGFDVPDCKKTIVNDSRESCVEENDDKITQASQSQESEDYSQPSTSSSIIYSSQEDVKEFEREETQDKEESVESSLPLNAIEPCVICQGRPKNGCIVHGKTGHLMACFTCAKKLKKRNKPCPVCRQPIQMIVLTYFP
# Mdm2-MdmX conf: human Mdm2/MdmX binding inhibition, confirmed; 55% of 10,000 active; shares compounds with Mdm2 MdmX PPI; inhibition, % at 8 µM; AID 489028; luminescent assay; in the data active means inhibition above about 40%
# Full FLuc ctr: counter-screen for Mdm2/MdmX inhibitors: full-length luciferase | shares compounds with Mdm2 MdmX PPI | SaOS-2 full-length luciferase counterscreen, luminescence | inhibition, % at 8 µM | 77% of 6,200 active;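 active means mean inhibition at 8 µM reaching about 37%, which flags the compound as non-specific, limit read from the data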;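 further: p53-null SaOS-2 cells with luciferase driven by a doxycycline-inducible promoter; compound on cells about two nights before reading with doxycycline added after day one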
# * marks the source's active call; other numbers are inactive results; nt = no result shown.
SMILES,Peg3 promoter,ABHD5 PLIN5 PPI,CF NFkB inh,KKLEB cytotox,HIF-2a block,Mdm2 MdmX PPI,Mdm2-MdmX conf,others
CCOc1ccc(CNC(=O)Cn2nc(C)n3nc(-c4ccccc4)cc3c2=O)cc1,-4.0,-4.2,4.3,-3.3,16.7,97.3*,15.2,
Cc1cc(NO)c(C(C)C)cc1N=O,32.2,-6.1,43.8,-9.3,33.7,60.4*,35.6,
Cc1ccc2cc3c(=O)n(C)cc(C=O)c3nc2c1,18.9,0.1,-15.8,7.4,5.0,nt,nt,
CC(C)Nc1nc(-c2ccncc2)nc(-c2ccccc2)c1C#N,2.4,-5.3,-5.2,-0.6,14.5,0.3,nt,
C#CCOCCOCCOCCNc1nc(N2CCN(C(=O)CCCCCCCCCCNC(=O)[C@H]([C@@H](C)CC)n3cc(CCCCCN)nn3)CC2)nc(N2CCN(C(=O)CCCCCCCCCCNC(=O)[C@@H]([C@H](C)CC)n3cc(CCCCCN)nn3)CC2)n1,nt,nt,nt,nt,nt,100.3*,63.0*,Full FLuc ctr=1.3
CCC/C(C#Cc1ccc(N(C)C)cc1)=C1/c2ccccc2C(=O)N1c1ccccc1,-5.3,-3.5,-67.2,-4.1,-35.4,50.6*,7.8,
CCOC(=O)c1cc2c(=O)n3ccccc3nc2n(Cc2ccco2)c1=NC(=O)c1ccc(OC)cc1,11.9,12.9,-43.5,1.6,1.6,7.1,nt,
COc1ccc(C(=O)Nc2ccc(Oc3ncnc4sc(-c5ccccc5)cc34)cc2)cc1OC,46.0,0.0,-3.4,-5.6,9.7,5.1,nt,
Cc1cc(NCCCn2ccnc2)n2ncc(-c3ccccc3)c2n1,19.9,4.5,0.2,-32.3,26.4,74.1*,69.8*,Full FLuc ctr=134.3*
CNC(=O)NC(=O)C(C)OC(=O)CCCc1nc2ccccc2s1 (configuration not stated),3.6,3.7,-6.9,-12.2,6.6,6.9,nt,
C=CC[C@@H](CC(=O)N(CCO)Cc1ccccc1)C(=O)N[C@@H](COC(=O)[C@@H](CC=C)Cc1ccc(F)cc1)Cc1ccccc1,32.8,1.1,2.2,5.3,5.8,62.7*,12.2,
COc1ccc(OC)c(/C=C/C(=O)c2ccc3c(c2)OCCO3)c1,-48.7,12.9,-0.7,-33.2,-71.9,76.2*,16.3,
O=C(N/N=C/c1ccc(COc2ccc(Br)cc2)o1)c1ccco1,-48.6,0.3,0.1,-11.0,-38.5,-1.7,nt,
CCOc1cc(/C=N/NC(=O)Cn2nc([N+](=O)[O-])cc2C)cc(Br)c1OCc1ccccc1C,26.9,1.4,-11.5,-18.9,0.9,52.2*,46.9*,Full FLuc ctr=87.0*
CCCN1CCN(CCCNC(=O)c2ccc3c(Cl)c4c(nc3c2)CCCC4)CC1,34.9,-5.1,8.1,-16.8,-0.7,70.0*,39.1,Full FLuc ctr=54.6*
CC(C)n1c(=O)c2ccccc2n1Cc1cn(Cc2cccnc2)nn1,-2.1,4.1,-7.0,1.1,12.8,nt,nt,
Cc1cc(C)c2oc(-c3ccc(C)c(NC(=S)NC(=O)c4cccs4)c3)nc2c1,-132.6,-5.5,-6.2,-2.2,-96.0,77.2*,-0.3,
Cc1ccc(C)c(CN2CCC(CNC(=O)Nc3ccc(Br)cc3F)CC2)c1,48.2,-2.1,-3.8,-12.3,12.6,56.1*,43.9*,Full FLuc ctr=69.4*
O=C(c1cc(-c2ccc(F)cc2)nc2ccccc12)N1CCN(C2CCS(=O)(=O)C2)CC1 (configuration not stated),-30.9,-6.0,-7.9,19.7,-63.4,24.5,nt,
Oc1c(Cl)cc(Cl)cc1/C=N/Nc1ncc(Br)cn1,37.7,-5.4,30.3,-4.9,6.0,67.1*,69.2*,Full FLuc ctr=22.6
Oc1c(N=NC(=S)Nc2ccccc2F)c2ccccc2n1Cc1ccc(Cl)cc1,15.8,4.4,21.3,-20.1,14.2,53.5*,46.0*,Full FLuc ctr=68.5*
CN1CCN(c2ccccc2NC(=O)c2ccc(-c3ccc(Cl)c(Cl)c3)o2)CC1,41.6,5.1,20.5,-10.4,-8.5,57.7*,22.6,
CCCNC(=O)c1ccc(S(=O)(=O)c2ccc(OC)cc2)c([N+](=O)[O-])c1,48.5,-14.8,41.9,-16.9,32.4,86.9*,53.0*,Full FLuc ctr=18.7
C=CCn1c(SCC(=O)N(C)c2c(N)n(Cc3ccccc3)c(=O)[nH]c2=O)nnc1-c1ccccc1OC,-2.5,1.2,9.6,11.1,13.6,13.9,nt,
O=C(Cn1c2ccccc2c(=O)c2cc([N+](=O)[O-])ccc21)Nc1ccccc1Cl,0.5,1.3,10.2,-14.9,1.6,52.6*,15.8,
SMILES,Peg3 promoter,ABHD5 PLIN5 PPI,CF NFkB inh,KKLEB cytotox,HIF-2a block,Mdm2 MdmX PPI,Mdm2-MdmX conf,others
CC(=O)Nc1ccc(NC(=O)CS(=O)(=O)Cc2ccccc2)cc1,4.3,-2.1,-8.9,3.5,10.3,-5.5,nt,
CC(C)C[C@@H]1COc2cc(N3CCSCC3)ccc2S(=O)(=O)N1,nt,-2.1,nt,nt,-3.9,nt,nt,
CC(C)C[C@H]1CN([C@@H](CC(C)C)CN2CCC[C@@H]2CN2C(=S)NC[C@@H]2Cc2ccc(O)cc2)C(=S)N1CCc1ccccc1,-16.8,-0.3,30.3,-45.6,-3.6,nt,nt,
COC(=O)c1c(NC(=O)Cc2cccs2)sc(C(=O)NC2CCCCC2)c1C,-9.1,1.1,4.4,-13.9,-31.9,54.7*,0.9,
O=C(/C=C/c1ccccc1Cl)Nc1ccccc1,-172.8,5.3,1.3,-17.2,-180.8,-138.6,nt,
CCCCn1c(=O)[nH]c(=O)c2c1nc(-c1ccc(-c3ccccc3Br)o1)n2CCOC,8.9,11.4,13.8,-10.3,15.3,53.1*,5.7,
COC(=O)c1cscc1S(=O)(=O)Cc1ccccc1,0.1,-0.9,4.8,1.8,-0.3,1.4,nt,
COc1ccc(NC2c3ccccc3C(=O)N2Cc2ccc3c(c2)OCO3)cc1 (configuration not stated),5.6,-3.4,8.2,8.1,3.8,10.1,nt,
Cc1cc(C)c(NC(=O)CN(C)C(=O)CCN2C(=O)C3CCCCC3C2=O)c(C)c1 (configuration not stated),14.7,4.2,4.8,-3.4,6.9,nt,nt,
C[C@@H]1CN([C@H](C)CO)C(=O)CCCn2cc(nn2)CO[C@H]1CN(C)C(=O)Nc1ccccc1,-10.9,8.9,0.6,-12.1,11.9,nt,nt,
CN1CCC2(CC1)Nc1nc(SCc3ccc(Cl)cc3)nn1C1=C2CN(C)CC1,52.0*,11.7,15.8,-0.2,26.2,53.4*,33.6,
Cn1c(SCC(=O)NCc2ccco2)nnc1C1CCCC1,3.9,-2.0,-28.6,12.7,11.1,33.1,nt,
Cc1ccc(S(=O)(=O)N(C)c2ccc3c(c2)C(=O)c2ccccc2-3)cc1,17.4,-0.4,8.6,-9.5,-4.3,nt,nt,
CCN(CC)C(=O)c1ccc(Cc2cn(C)c3ccccc23)nc1,-7.4,-6.3,-11.1,-2.4,-11.6,nt,nt,
